Screening results: PubChem BioAssay, The Scripps Research Institute Molecular Screening Center
TTR transcr act = TTR transcription activators in neuroblastoma reporter cells, primary screen, cell-based, luminescence, SH-SY5Y, TTR promoter Gaussia luciferase | 100% = recombinant luciferase protein wells | activation, % at 16.7 µM | 92,000 tested, 1.3% active;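 active = activation above the mean of all tested compounds plus 3 SD, cut at about 9.5% in these data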;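 also: cells exposed to compounds for one day before reading; 0% = median of all test compound wells on the plate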
TTR inh HuH7 = TTR promoter reporter inhibitors in hepatoma cells, counter-screen for TTR transcription activator project, cell-based, luminescence, HuH7 hepatoma. inhibition, % at 16.7 µM. HuH7 TTR promoter-Gaussia luciferase reporter. 1,100 tested, 4% active. shares compounds with TTR transcr act. AID 1117279, 2014;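 active = average inhibition above the solvent-only control wells' mean plus 3 SD, cut at about 15% in these data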;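 also: 0% = cells with DMSO only and 100% = cells with inhibitor control FD; inhibitors lower well luminescence so higher value means more inhibition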
TTR up confirm = TTR transcription activators, retest, confirmation, cell-based, luminescence, SH-SY5Y, triplicate; shares compounds with TTR transcr act; SHSY5Y TTR promoter Gaussia luciferase; 100% = purified Lucia enzyme wells, no cells; activation, % at 16.7 µM; 1,100 tested, under 10 active;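 active = mean activation above a set limit taken from the earlier primary screen, cut at about 11% in these data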;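 also: 0% = DMSO-treated cells and 100% = recombinant Lucia luciferase without cells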
* = called active by the depositor. Many of the other results were omitted from the sample, so hits are more common in it than they were.

SMILES | TTR transcr act | others
COc1ccc(S(=O)(=O)Nc2ccc(C)cn2)cc1 | 14* | TTR inh HuH7=-12;TTR up confirm=6
CCOC(=O)[C@]12CCCC=C1N(Cc1ccc(OC)cc1)C(=O)[C@@H]2CC(=O)NCc1ccccc1 | 1
CCC[C@H]1[C@@H](OC(=O)NCc2ccc(OC)c(OC)c2)CC[C@@]23CCCN2C(=O)CCC[C@@H]13 | 0
CNC(=O)c1sc(=S)n(-c2ccc(OC)cc2)c1N | 0
S=c1[nH]nc(-c2cc(-c3ccccc3)n[nH]2)n1/N=C/C=C/c1ccccc1 | 4
Cc1cc(C)n(CCOc2ccc(Br)cc2)n1 | 10* | TTR inh HuH7=-18;TTR up confirm=0
CC(C)CN1C(=O)N2CCc3ccccc3C2CS1(=O)=O (centres undefined) | -1
CCCC/C=C1/C(c2ccccc2)N(Cc2ccc(OC)cc2OC)C2=NC(c3ccccc3)CC(=O)N21 (centres undefined) | 2
COc1ccc(C(=O)C2CCCN(C(=O)c3cccc(N(C)C)c3)C2)cc1OC (centres undefined) | 12* | TTR inh HuH7=-12;TTR up confirm=0
Cc1ccc(C(=O)Nc2c(N)nc(SCC(=O)Nc3cc(C)on3)[nH]c2=O)cc1 | 0
O=C(Nc1nc2ncccn2c1-c1ccccc1)c1ccc(F)cc1 | 0
COCC(=O)N(c1ccc(C(C)(C)C)cc1)C(C(=O)NC(C)(C)C)c1cccnc1 (centres undefined) | 2
Clc1cc2nc3ccccn3c2cc1Cl | 13* | TTR inh HuH7=-15;TTR up confirm=2
CCOC(=O)c1cnn2c(C)cc(-c3ccc(F)cc3)nc12 | 0
CC(C)CNS(=O)(=O)/C=C/c1cc2c(cc1CNC(=O)OC(C)(C)C)OCO2 | -2
O=C(COC(=O)C12CC3CC(CC(Br)(C3)C1)C2)NNC(=O)c1ccccc1 | 0
COc1ccc(-c2cc(C(F)(F)F)n3nc(C)cc3n2)cc1 | 14* | TTR inh HuH7=9;TTR up confirm=-1
COc1cccc(C(=O)Nc2nnc(Cc3ccc(OC)c(OC)c3)s2)c1 | -1
CCC(CO)Nc1ccn2nc(-c3ccccc3)cc2n1 (centres undefined) | 26* | TTR inh HuH7=-2;TTR up confirm=0
C=CCc1ccc(OCCn2cccc2C=O)c(OC)c1 | -4
COC(=O)NC1(C(F)(F)F)C(=O)NC(C)=C1C(=O)OC (centres undefined) | 19* | TTR inh HuH7=-9;TTR up confirm=-1
COC(=O)[C@]12C[C@H](CC(=O)NCc3cccc(C(F)(F)F)c3)C(=O)N(Cc3ccc(Cl)cc3Cl)C1=C[C@H](C1CCCC1)O[C@@H]2C | 0
C#CCN1C(=O)[C@]2(NCCc3c2[nH]c2ccc(OC)cc32)c2ccccc21 | 1
Cc1cc(N2CCOc3ccccc32)nc2ccccc12 | 0
O=S(=O)(c1ccccc1)N1N=C(c2ccc(Cl)cc2)CC1c1ccco1 (centres undefined) | -3
SMILES | TTR transcr act | others
CC(C)(C)S(=O)(=O)N1Cc2cc(CO)ccc2[C@@H]1CCO | 3
CCn1c(=O)c([N+](=O)[O-])c(NCCc2ccc(OC)c(OC)c2)c2ccccc21 | -2
Cc1ccc2nc(SCC(=O)Nc3nonc3C)[nH]c2c1 | 10* | TTR inh HuH7=-9;TTR up confirm=-1
CSc1ncccc1C(=O)OCc1ccccc1F | 5
CCn1c(Cc2ccccc2)n[nH]c1=S | 0
O=C(NCc1ccccc1)N1CCC(Cc2ccccc2)CC1 | 0
CCOCCCNC(=O)CN1C(=O)COc2ccc(S(=O)(=O)N3CCCC3)cc21 | 11* | TTR inh HuH7=-12;TTR up confirm=0
CN=C1NC(=O)/C(=C\c2cc(C)n(-c3ccccc3F)c2C)S1 | 3
C=CCN1C(=O)[C@H](CC(=O)NCCC(C)C)[C@@]2(C(=O)OCC)CCCC=C12 | 0
CCOC(=O)[C@@]12CCC3=C1N(CCC3)C(=O)[C@H](CC(=O)NCc1cccc3ccccc13)C2 | 1
COc1ccc(-c2cnc(NCc3cc4c(cc3[N+](=O)[O-])OCO4)n2C)cc1 | 1
CCN1CCN(c2nc3sc4c(c3c3ncnn23)CC(C)CC4)CC1 (centres undefined) | 11* | TTR inh HuH7=-31;TTR up confirm=0
CCCCCCNC(=O)c1c(N)[nH]c(C(=O)c2ccccc2)c1-c1ccc(O)cc1 | -3
Cc1nc(-c2ccc(Cl)cc2)sc1C(=O)NNC(=O)C(C)C | 3
COc1ccc(Cl)cc1C(=O)NNC(=O)COC(=O)c1cccs1 | 10* | TTR inh HuH7=-6;TTR up confirm=-1
CC(C)NC(=O)N(C)C[C@H]1Oc2cc(Br)ccc2S(=O)(=O)N([C@H](C)CO)C[C@H]1C | 0
C[C@H]1[C@@H](N(C)Cc2ccccc2)CC[C@@]23CCCN2C(=O)CCC[C@@H]13 | 0
CCOC(=O)c1cn(Cc2ccccc2)nn1 | 1
O=C(NCc1ccncc1)c1nc(-c2cccs2)no1 | 7
CN(CC(=O)Nc1ccc(S(N)(=O)=O)cc1)C1CCCCC1 | -1
COC(=O)[C@]12C[C@H](CC(=O)NCCCCc3ccccc3)C(=O)N(Cc3ccc(Cl)cc3Cl)C1=C[C@H](C1CCCC1)O[C@@H]2C | 0
COC(=O)[C@H](CCSC)NC(=O)NCCc1ccc(F)cc1 | 1
CN(C)CC#Cc1cncc(C(=O)NNC(=O)Nc2ccc(Cl)cc2)c1 | 10* | TTR inh HuH7=-14;TTR up confirm=2
Fc1cc(F)cc(NC(=S)Nc2ccccc2N2CCOCC2)c1 | 12* | TTR inh HuH7=-3;TTR up confirm=-1
Nc1[nH]c(C(=O)c2ccccc2)c(-c2ccc(Cl)cc2Cl)c1C(=O)NCCC1=CCCCC1 | 5
SMILES | TTR transcr act | others
COc1ccccc1N1CCN(C(=O)CSc2nc3ccccc3nc2N2CCC(C)CC2)CC1 | -1
CCCC/C=C1/[C@@H](CC)N(Cc2ccc(OC)cc2OC)C2=N[C@@H](c3ccccc3)CC(=O)N21 | 2
CCCSc1cc(=O)n(-c2ccccc2)nc1C(=O)O | 0
C#CCNC(=O)C[C@@H]1C[C@]2(C(=O)OCC)CCC3=C2N(CCC3)C1=O | -2
O=C(Nc1ccccc1)Nc1nc2ncccn2c1-c1ccc(F)c(F)c1 | -2
Cc1nc(CN(C)c2ncnc3ccc(-c4ccc5c(c4)OCO5)cc23)cs1 | -1
CC/C(=N/NC(=O)CCC(=O)Nc1ccccc1OC)c1ccccc1 | 5
CC(C(=O)Nc1ccc(S(=O)(=O)N2CCCC2)cc1)N(C)CC(=O)Nc1cccc(F)c1 (centres undefined) | 0
C=CCN1C(=O)[C@H](CC(=O)N2CCOCC2)[C@@]2(C(=O)OCC)CCCC=C12 | 2
O=C(O)c1ccc(-c2nc3scc(-c4ccccc4)c3c(=O)[nH]2)cc1 | 5
